mHTT-CaM PPI inh – mutant huntingtin-calmodulin interaction inhibitors – biochemical, AlphaScreen, primary screen | AID 1671202, 2021 | AlphaScreen His-mHTT/GST-CaM binding, luminescence | 190,000 tested, 3.6% active | inhibition, % at 15 µM;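 also: 0% = both proteins with DMSO and 100% = one protein alone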
Pf apPOL inh – Pf-apPOL inhibitors, biochemical, fluorescence. Plasmodium falciparum apicoplast DNA polymerase (apPOL). Recombinant Pf-apPOL, molecular beacon fluorescence, 1.5 h. inhibition, % at 10 µM. 210,000 tested, 0.25% active
* = called active by the depositor; i = inactive; . = no result given; + = active, no number. Many of the other results were omitted from the sample, so hits are more common in it than they were. Rule as the data show it: active = inhibition above about 50%; inactive = the rest.

SMILES	mHTT-CaM PPI inh	Pf apPOL inh
Cc1ccc(O)c(NC(=O)c2nn3c(c2Cl)NC(c2cccs2)CC3C(F)(F)F)c1 (stereo unspecified)	55.0*	2.4
CC(=O)N1CCc2[nH]c3ccc(C(=O)N4CCN(Cc5ccc(C)cc5)CC4)cc3c2C1	77.7*	-3.1
COc1ccc2nc(N3CCCC(C(=O)NCc4ccco4)C3)sc2c1 (stereo unspecified)	8.0	-0.2
Cc1cccc(Cn2ccnc2C(N)=O)c1	-5.4	-4.6
CC(=O)N1CCc2[nH]c3ccc(C(=O)NCc4ccc(N5CCN(C)CC5)cc4)cc3c2C1	20.9	-1.8
COc1ccc(OC)c(Nc2nc(CC(=O)NCCc3c[nH]c4ccccc34)cs2)c1	53.4*	-3.6
N#CC1=C(N)N(c2ccc(Cl)cc2)C2=C(C(=O)CCC2)C1c1cccnc1 (stereo unspecified)	1.0	-0.8
COc1ccc(-c2nc(C)cc(C)c2CNC(=O)c2ccccc2)cc1	-5.6	-6.8
COc1ccccc1C1CC(c2ccc(C)cc2)=NN1C(=O)CN1CCCCC1 (stereo unspecified)	40.1	-4.9
O=C(O)CCN1C(=O)C(=CC(Cl)=Cc2ccccc2)SC1=S	26.2	-23.3
Cc1ccnc(NC(=O)C2c3ccccc3C(=O)N3CCc4ccccc4C23)c1 (stereo unspecified)	31.0	-2.2
Cc1nc2nc(SCC(=O)NCc3ccccc3)nn2c(C)c1Cc1ccccc1	31.0	-12.6
COC(=O)c1ccc(C=C2Oc3c(ccc(O)c3CN3CCCC(C)C3)C2=O)cc1 (stereo unspecified)	7.0	-24.9
CC1=NN(c2ccc(S(N)(=O)=O)cc2)C(=O)/C1=C/c1ccc(O)cc1	27.0	1.1
CCOc1ccc(C(c2c(C)[nH][nH]c2=O)c2c(C)[nH][nH]c2=O)cc1	12.0	2.8
Cc1ccccc1C(=O)N1CCCC(c2ccnc(-c3ccccc3)n2)C1 (stereo unspecified)	-1.7	-3.4
Cc1ccc(C2=NN(C(=O)CN3CCOCC3)C(c3ccccc3C)C2)c(C)c1 (stereo unspecified)	86.0*	-1.5
COc1ccccc1C1(CNC(=O)Cc2cn(C)c3ccccc23)CCOCC1	3.6	-3.1
CCOC(=O)c1cccc(NC(=O)N2CC(CC)Oc3ccccc32)c1 (stereo unspecified)	-19.4	-3.2
CCc1ccccc1NC(=O)c1ccc2[nH]c3c(c2c1)CN(C(C)=O)CC3	22.0	-0.9
COc1ccc(-c2nnc(SCC(=O)Nc3ccccc3OC)n2C2CCCCC2)cc1	8.3	-6.1
CC(=O)N1CCc2ccccc2C1C(=O)N1CCN(c2ccc(C)cc2)CC1 (stereo unspecified)	44.0	-1.4
COc1cc(/C=C(\C#N)c2nc3ccccc3[nH]2)c(Br)cc1O	42.0	-6.1
COc1cc(C2C3=C(Nc4c2c(=O)[nH]c(=O)n4C)c2ccccc2C3=O)ccc1O (stereo unspecified)	10.0	-1.8
CC1=NN(c2ccc(C)c(C)c2)C(=O)/C1=C/c1ccc(N(C)C)c([N+](=O)[O-])c1	1.0	-4.5
SMILES	mHTT-CaM PPI inh	Pf apPOL inh
O=C1Nc2ccc(Br)cc2/C1=C/C1CC=CCC1 (stereo unspecified)	51.0*	3.8
Cc1nc2nc(CC(=O)NCc3ccccc3)nn2c(C)c1Cc1cccc(Cl)c1	63.0*	-4.2
COc1ccc(C2=NC3(CCCCC3)N(CC(=O)Nc3cccc(Cl)c3)C2=O)cc1	37.6	-2.2
c1ccc(N2CCN(c3ccccc3)C2c2cccnc2)cc1	58.0*	-3.3
Cc1nc2ncccn2c1-c1csc(Nc2cccc([N+](=O)[O-])c2)n1	-2.5	-14.0
CCN(C(=O)CN1C(=O)NC2(CCCCC2)C1=O)c1ccccc1	-3.1	-2.5
COc1cc2c(cc1OC)C(C(=O)Nc1c(F)cccc1F)C(c1ccccc1F)N(C)C2=O (stereo unspecified)	12.0	-8.8
CCCCN(CC)S(=O)(=O)c1ccc(F)c(C(=O)Nc2ccc(Cl)c(Cl)c2)c1	-4.0	-3.9
Cc1cc(C)c(-n2c(O)c(C=C3C=Nc4ccccc43)c(=O)[nH]c2=O)c(C)c1	100.0*	1.6
c1ccc(C2=NN3C(C2)c2ccccc2OC32CCCC2)cc1 (stereo unspecified)	51.0*	29.2
Clc1cc2c(cc1/C=N/Nc1nc3ccccc3[nH]1)OCO2	+	.
CC(=O)c1ccc(NC(=O)Cn2cc3c(n2)CCCCC3)cc1	-6.2	-3.7
O=C(Nc1ccc2c(N3CCOCC3)ncnc2c1)c1cccc(Br)c1	53.6*	-2.8
CC(=O)NC1=NN(C(C)=O)C(C)(c2ccc(-c3ccccc3)cc2)S1 (stereo unspecified)	51.0*	-5.1
COc1cccc(C(C)NC(=O)c2cc3ccccn3c2)c1 (stereo unspecified)	67.8*	-3.2
COc1ccccc1CN1C(=O)CN(C2CCCCC2)C(=O)C1c1ccc(Cl)cc1 (stereo unspecified)	41.0	-11.0
O=C(c1ccncc1)N1CCC(CCOc2ccccc2)CC1	4.2	-3.6
CC1=Nc2ccccc2C1=Cc1c(O)n(-c2ccc(C)cc2)c(=O)[nH]c1=O	12.0	-43.9
COCOCCn1cc(CN2CCS(=O)(=O)N(Cc3ccc(-c4cccc(CO)c4)cc3)C(C(C)C)C2=O)nn1 (stereo unspecified)	23.1	-11.4
O=C(Cc1csc(NC(=O)c2ccc3c(c2)OCO3)n1)NCCc1c[nH]c2ccccc12	56.0*	-6.2
COc1ccc(C(=O)Nc2c3c(nn2-c2ccc(C)cc2C)CSC3)cc1	8.0	-74.3
COc1ccc(NC(=O)c2c(C)sc3c(C)c(C)[nH]c23)cc1	54.2*	26.3
CN(C)CCn1c2c(c3ccccc31)CCCn1nnnc1-2	56.0*	-12.5
CCc1ccc(CN2CCOCC2)cc1	-0.9	-5.9
COc1ccc2c(c1)CN(c1ccc(C)cc1C)CO2	-9.0	-0.5
SMILES	mHTT-CaM PPI inh	Pf apPOL inh
Cc1cc(N2CCCCC2)nc2ccc(NC(=O)/C=C/c3cccs3)cc12	33.0	-5.4
CCCCNC(=O)CC1N=C2c3ccccc3N=C(SCc3ccc([N+](=O)[O-])cc3)N2C1=O (stereo unspecified)	53.0*	-2.2
COc1ccc(/C=C2\C(=O)c3ccc(C(=O)O)cc3C2=O)cc1OC	3.0	-9.9
CCSc1nnc(-c2ccccc2Cl)o1	-14.8	1.9
O=C(Nc1ccccc1)N1CCc2[nH]cnc2C1c1ccccn1 (stereo unspecified)	50.8*	-2.6
COc1ccc(S(=O)(=O)N2CC3CN(C(=O)CC(C)C)CC(C2)O3)cc1	4.5	-0.3
CN1CCN(c2nc3c(=O)[nH]cnc3n2C2OC(CO)C(O)C2O)CC1 (stereo unspecified)	-5.0	-5.5
Fc1ccc(CN2CCc3nc(N4CCN(c5ncccn5)CC4)ncc3C2)cc1	99.9*	-2.1
Cc1ccccc1NC1=CC(=NS(=O)(=O)c2ccc(F)cc2)c2ccccc2C1=O	96.0*	3.3
Cc1ccc(NC(=O)c2c(O)c3cc(F)cc4c3n(c2=O)C(C)CC4)nc1 (stereo unspecified)	-2.0	-75.8
CC(C)(C)C(=O)N1CCCC1c1nc2cc(-c3ccccc3)ccc2o1 (stereo unspecified)	14.7	1.3
COc1ccc(-c2c(C#N)c(N)nc3sc(C(=O)c4ccc(C)cc4)c(N)c23)cc1	-3.0	-0.9
O=C(CN1CCC(c2nnc(-c3ccco3)o2)CC1)Nc1cc(F)ccc1F	-5.6	4.1
O=C(NC1CCCC1)C1c2ccccc2C(=O)N1Cc1ccccc1Cl (stereo unspecified)	53.0*	0.7
CC1(C)CC(=O)C2=C(C1)OC(N)=C(C#N)C2c1ccc(-c2ccccc2Cl)o1 (stereo unspecified)	15.0	1.9
O=C(CCc1ccccc1)Nc1nnc(SCc2c(Cl)cccc2[N+](=O)[O-])s1	-2.7	-5.8
O=C1Nc2ccc(Cl)cc2/C1=c1\sc2n(c1=O)CN(c1cccc(Br)c1)CN=2	52.0*	-6.2
